Measured values taken from PubChem BioAssay (Tox21).
Results filed as inconclusive are left out. Activity calls are given as the source filed them. Unless noted, calls follow the shape of the dose curve; as a rule, active = well fitted curve in the direction sought with a large enough effect in the repeat runs; inconclusive = weak or mixed curves; inactive = no such curve, though single readings can be large; an effect the other way counts as inactive or inconclusive.

What was measured:
[1] = qHTS assay to identify small molecule HDAC inhibitors (AID 1259364); also: top concentration of the series differs between compounds; nearly all actives have a fitted effect of over 45% in size
Outline: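 Luminescence from a cell-permeant luminogenic class I/II HDAC substrate reports endogenous deacetylase activity in intact HCT-116 cells treated with compounds for 2 h.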

[2] = qHTS assay to identify small molecule HDAC inhibitors - cell viability counter screen (AID 1259365); also: series mostly up to about 92 µM; nearly all actives have a fitted effect of over 50% in size
Outline: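 Following a 2hr exposure of overnight-plated wild-type HCT-116 cells to DMSO-delivered compounds, CellTiter-Glo was added and luminescence recorded after 30min at room temperature.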

[3] = qHTS assay to identify small molecule antagonists of the sonic hedgehog signaling (Shh) pathway - cell viability counter screen (AID 1259367); also: nearly all actives have a fitted effect of over 55% in size; also: potency is read from the fitted curve at half-maximal effect
Outline: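 Cells: 3T3 Gli1-Luc, 2,000/well, 4 hr pre-incubation. Compounds in DMSO, then conditioned medium. Incubation 24 hr, 37C, 5% CO2. CellTiter-Fluor at 23 hr, 1 hr, fluorescence.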

[4] = qHTS assay to identify small molecule agonists of the sonic hedgehog signaling (Shh) pathway (AID 1259368; calls by dose curve; also: nearly all actives have a fitted effect of over 15% in size; also: potency is read from the fitted curve at half-maximal effect;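 as to activity change: NIH/3T3-derived 3T3Gli1-Luc cells carrying a stable Gli1-driven firefly luciferase reporter; series mostly up to about 92 µM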)
Outline: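 3T3Gli1-Luc (NIH/3T3 clone, stable Gli1-Luc); 4 hr pre-incubation, then cpd in DMSO 24 hr, 37 C/5% CO2; luciferase reagent 30 min RT; luminescence.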

[5] = qHTS assay to identify small molecule antagonists of the sonic hedgehog signaling (Shh) pathway (AID 1259369; calls by dose curve; also: nearly all actives have a fitted effect of over 45% in size; also: potency is read from the fitted curve at half-maximal effect)
Outline: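 3T3Gli1-Luc, conditioned-medium-stimulated, 24hr cpd, 37C/5% CO2; Gli1-driven firefly Luc luminescence after 30min RT with luciferase reagent. Cells plated 4hr before cpd.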

[6] = qHTS assay to identify small molecule agonists or antagonists of the thyroid stimulating hormone receptor (TSHR) signaling pathway - wild type cell line counter screen (AID 1259384; calls by dose curve)
Outline: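 Counter screen in untransfected Hek293: compounds (15-point titration, triplicate) plus phosphodiesterase inhibitor Ro20-1724 added after 18 h plating; 30 min RT. Intracellular cAMP via competitive d2/cryptate immunoassay, 1 h incubation.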

[7] = molecular target: Thyrotropin receptor (Homo sapiens) (UniProt P16473); test: qHTS assay to identify small molecule antagonists of the thyroid stimulating hormone receptor (TSHR) signaling pathway (AID 1259385; calls by dose curve; also: nearly all actives have a fitted effect of over 20% in size; also: potency is read from the fitted curve at half-maximal effect)
Sequence of Thyrotropin receptor (Homo sapiens) (P16473 whole entry, looked up): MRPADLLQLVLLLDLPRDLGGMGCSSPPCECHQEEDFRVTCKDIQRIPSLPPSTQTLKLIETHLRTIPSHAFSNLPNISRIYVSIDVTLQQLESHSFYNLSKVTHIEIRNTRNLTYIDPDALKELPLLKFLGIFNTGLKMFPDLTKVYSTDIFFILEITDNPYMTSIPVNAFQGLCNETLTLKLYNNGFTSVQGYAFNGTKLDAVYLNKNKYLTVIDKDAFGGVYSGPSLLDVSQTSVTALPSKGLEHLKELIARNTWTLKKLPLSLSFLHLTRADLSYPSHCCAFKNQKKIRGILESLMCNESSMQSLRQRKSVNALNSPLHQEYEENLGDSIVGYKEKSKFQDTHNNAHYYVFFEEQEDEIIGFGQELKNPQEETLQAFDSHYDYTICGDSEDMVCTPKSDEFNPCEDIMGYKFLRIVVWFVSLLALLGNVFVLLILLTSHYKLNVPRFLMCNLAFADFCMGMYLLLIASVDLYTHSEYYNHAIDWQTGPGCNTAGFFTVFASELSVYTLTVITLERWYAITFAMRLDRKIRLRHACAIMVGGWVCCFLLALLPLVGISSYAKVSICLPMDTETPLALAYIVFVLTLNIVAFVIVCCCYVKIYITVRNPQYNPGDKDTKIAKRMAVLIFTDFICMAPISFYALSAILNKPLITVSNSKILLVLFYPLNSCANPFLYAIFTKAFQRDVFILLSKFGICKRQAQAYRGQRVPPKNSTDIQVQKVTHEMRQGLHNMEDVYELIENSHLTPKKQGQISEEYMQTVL
Outline: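 Antagonist mode: compound-treated TSHR-expressing HEK293 cells were stimulated with 1.5 ng/mL TSH (final) in presence of Ro20-1724 for 30 min at RT. HTRF cAMP detection after 1 h; each compound tested at 15 concentrations, triplicate.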

[8] = qHTS assay to identify small molecule agonists of the estrogen receptor alpha (ER-alpha) signaling pathway in the presence of an antagonist - cell viability counter screen (AID 1259386);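 also: cells exposed to compounds for 22 h at 37 °C before the viability read; nearly all actives have a fitted effect of over 30% in size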; also: potency is read from the fitted curve at half-maximal effect; as to activity change, negative = cytotoxicity: series mostly up to about 92 µM
Outline: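 VM7Luc4E2, stripped-serum pre-culture 5 d; 24hr plating; +ICI-182,780 10.0nM final; cpds 15 conc, 22hr, 37C/5% CO2; CellTiter-Fluor added at 21hr, fluorescence 1hr later.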

[9] = molecular target: Progesterone receptor (Homo sapiens) (UniProt P06401); test: qHTS assay to identify small molecule agonists of the progesterone receptor (PR) signaling pathway (AID 1346784; calls by dose curve; also: nearly all actives have a fitted effect of over 30% in size)
Sequence of Progesterone receptor (Homo sapiens) (P06401 whole entry, looked up): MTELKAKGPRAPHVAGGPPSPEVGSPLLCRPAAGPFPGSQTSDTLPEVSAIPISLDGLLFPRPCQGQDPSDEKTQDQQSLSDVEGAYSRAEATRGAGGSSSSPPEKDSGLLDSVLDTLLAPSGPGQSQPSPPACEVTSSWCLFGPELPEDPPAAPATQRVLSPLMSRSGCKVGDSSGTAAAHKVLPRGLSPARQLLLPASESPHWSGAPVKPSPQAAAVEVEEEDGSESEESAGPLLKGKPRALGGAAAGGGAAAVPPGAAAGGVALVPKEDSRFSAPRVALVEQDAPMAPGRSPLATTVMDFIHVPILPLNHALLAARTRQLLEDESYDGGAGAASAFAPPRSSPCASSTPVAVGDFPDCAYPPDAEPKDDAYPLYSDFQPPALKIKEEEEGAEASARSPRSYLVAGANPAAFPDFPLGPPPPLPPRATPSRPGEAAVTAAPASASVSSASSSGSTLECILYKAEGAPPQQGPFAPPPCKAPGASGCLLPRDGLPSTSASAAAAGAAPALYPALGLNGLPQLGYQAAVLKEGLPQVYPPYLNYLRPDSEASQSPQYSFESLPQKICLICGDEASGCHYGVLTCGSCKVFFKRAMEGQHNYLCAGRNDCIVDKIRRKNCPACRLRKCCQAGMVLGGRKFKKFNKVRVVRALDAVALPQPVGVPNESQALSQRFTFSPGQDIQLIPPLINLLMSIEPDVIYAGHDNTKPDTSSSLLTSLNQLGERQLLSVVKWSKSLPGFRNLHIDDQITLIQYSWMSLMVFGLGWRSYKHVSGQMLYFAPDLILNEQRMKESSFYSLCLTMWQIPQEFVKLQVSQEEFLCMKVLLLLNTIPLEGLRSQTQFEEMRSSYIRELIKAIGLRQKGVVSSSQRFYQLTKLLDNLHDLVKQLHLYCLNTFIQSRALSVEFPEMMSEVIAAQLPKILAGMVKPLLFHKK
Outline: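 Using charcoal-stripped serum (2%) to limit endogenous steroids, PR-UAS-bla HEK 293T cells received compounds for 16 hr at 37C after 6 hr plating; beta-lactamase FRET fluorescence was recorded following 2 hr substrate loading at room temperature.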

[10] = qHTS assay to identify small molecule agonists of the sonic hedgehog signaling (Shh) pathway - cell viability counter screen (AID 1259366); also: nearly all actives have a fitted effect of over 50% in size; also: potency is read from the fitted curve at half-maximal effect
Outline: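 After a 4hr attachment at 37C, NIH/3T3 cells bearing an integrated Gli1-driven luciferase reporter were dosed with compounds. Treatment lasted 24hr, with the final hour including CellTiter-Fluor for a fluorescence viability measurement.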

[11] = qHTS assay to identify small molecule agonists of the estrogen receptor beta (ER-beta) signaling pathway - cell viability counter screen (AID 1259380); also: nearly all actives have a fitted effect of over 30% in size; also: potency is read from the fitted curve at half-maximal effect
Outline: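 HEK293T ER-beta-UAS-bla; 2% CS-FBS; 6 hr pre-plate, 16 hr cpd at 37C/5% CO2; LiveBLAzer read first, then CellTiter-Glo 30 min RT, luminescence.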

[12] = qHTS assay to identify small molecule agonists of the androgen receptor (AR) signaling pathway in the presence of an antagonist - cell viability counter screen (AID 1259379); also: nearly all actives have a fitted effect of over 25% in size; also: potency is read from the fitted curve at half-maximal effect;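 as to activity change, negative = cytotoxicity: MDA-kb2 human breast cancer cells carrying an MMTV luciferase reporter; series mostly up to about 92 µM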
Outline: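 Cells: MDA-kb2 (MMTV-luc, AR and GR elements), 3,000/well, 5 hr settle. Added: nilutamide 3.0uM final, then compounds (15 conc.). Incubation: 16 hr, 37C, no CO2. Read-out: CellTiter-Fluor, 1 hr, fluorescence.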

[13] = qHTS assay to identify small molecule antagonists of the estrogen receptor beta (ER-beta) signaling pathway - cell viability counter screen (AID 1259382); also: nearly all actives have a fitted effect of over 55% in size; also: potency is read from the fitted curve at half-maximal effect;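 as to activity change, negative = cytotoxicity: HEK293T cells carrying ER-beta-UAS-bla reporter stimulated with estradiol; series mostly up to about 92 µM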
Outline: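 Cells: ER-beta-UAS-bla HEK293T, 2,000/well, 2% CS-FBS, 6 hr settle. Cpd + E2 (1nM final), 16 hr, 37C/5% CO2. Bla FRET substrate 2 hr RT, then CellTiter-Glo 30 min RT, luminescence.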

[14] = molecular target: Estrogen receptor beta (Homo sapiens) (UniProt Q92731); test: qHTS assay to identify small molecule agonists of the estrogen receptor beta (ER-beta) signaling pathway (AID 1259377; active = well fitted activation curve with a large enough effect in the signal ratio in the repeat runs, not every such curve was filed as active; the % refers to the signal ratio; also: potency is read from the fitted curve at half-maximal effect)
Sequence of Estrogen receptor beta (Homo sapiens) (Q92731 whole entry, looked up): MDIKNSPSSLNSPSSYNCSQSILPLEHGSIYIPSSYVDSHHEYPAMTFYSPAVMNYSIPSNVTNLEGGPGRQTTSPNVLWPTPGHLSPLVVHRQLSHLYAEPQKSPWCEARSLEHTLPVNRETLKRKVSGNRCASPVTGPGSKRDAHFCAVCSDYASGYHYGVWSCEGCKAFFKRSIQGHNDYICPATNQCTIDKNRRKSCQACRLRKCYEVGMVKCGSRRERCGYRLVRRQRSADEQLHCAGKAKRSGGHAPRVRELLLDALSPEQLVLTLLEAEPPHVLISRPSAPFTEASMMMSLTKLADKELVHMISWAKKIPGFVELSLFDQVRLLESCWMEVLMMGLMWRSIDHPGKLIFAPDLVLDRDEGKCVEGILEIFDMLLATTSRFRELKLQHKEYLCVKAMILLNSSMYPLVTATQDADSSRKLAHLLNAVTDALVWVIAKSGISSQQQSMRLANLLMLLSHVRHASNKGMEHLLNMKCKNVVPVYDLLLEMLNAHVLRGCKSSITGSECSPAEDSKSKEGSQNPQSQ
Outline: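 In HEK293T cells bearing a UAS-beta-lactamase reporter under ER-beta control, DMSO-delivered compounds were incubated for 16 hr at 37C. Activity was detected as fluorescence 2 hours after LiveBLAzer B/G FRET substrate addition.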

[15] = molecular target: Estrogen receptor beta (Homo sapiens) (UniProt Q92731); test: qHTS assay to identify small molecule antagonists of the estrogen receptor beta (ER-beta) signaling pathway (AID 1259378; active = well fitted inhibition curve with a large enough effect in the signal ratio in the repeat runs, not every such curve was filed as active; the % refers to the signal ratio; also: potency is read from the fitted curve at half-maximal effect)
Outline: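 Antagonist mode: compounds added to beta-lactamase reporter HEK293T ER-beta-UAS cells stimulated with E2 (1nM final), 16 hr at 37C. LiveBLAzer B/G FRET substrate, 2 hours room temperature, fluorescence read-out.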

[16] = molecular target: Estrogen receptor (Homo sapiens) (UniProt P03372); test: qHTS assay to identify small molecule agonists of the estrogen receptor alpha (ER-alpha) signaling pathway in the presence of an antagonist (AID 1259383; calls by dose curve; also: top concentration of the series differs between compounds; nearly all actives have a fitted effect of over 15% in size)
Sequence of Estrogen receptor (Homo sapiens) (P03372 whole entry, looked up): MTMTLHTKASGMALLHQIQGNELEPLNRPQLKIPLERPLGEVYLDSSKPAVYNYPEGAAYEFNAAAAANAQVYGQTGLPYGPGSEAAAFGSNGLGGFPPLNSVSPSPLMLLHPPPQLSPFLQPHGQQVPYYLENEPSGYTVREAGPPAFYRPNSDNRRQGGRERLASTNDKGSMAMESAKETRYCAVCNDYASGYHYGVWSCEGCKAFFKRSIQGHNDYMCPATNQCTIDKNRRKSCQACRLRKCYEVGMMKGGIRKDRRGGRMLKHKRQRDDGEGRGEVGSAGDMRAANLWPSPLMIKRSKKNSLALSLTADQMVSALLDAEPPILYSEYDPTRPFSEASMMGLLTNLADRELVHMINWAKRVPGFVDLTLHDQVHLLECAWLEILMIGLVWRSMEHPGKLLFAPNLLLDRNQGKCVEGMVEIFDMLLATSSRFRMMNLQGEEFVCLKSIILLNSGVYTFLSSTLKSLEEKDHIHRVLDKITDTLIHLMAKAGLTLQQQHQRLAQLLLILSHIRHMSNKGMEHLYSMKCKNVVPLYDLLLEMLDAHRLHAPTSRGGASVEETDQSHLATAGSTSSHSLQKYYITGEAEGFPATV
Outline: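 VM7Luc4E2, endog. ER-alpha + 4×ERE-luc; charcoal-stripped FBS, phenol red-free, 5 d; 24hr plating; +10.0nM ICI-182,780 (final); cpds 15 conc, 22hr, 37C/5% CO2; ONE-Glo luminescence.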

[17] = molecular target: Androgen receptor (Homo sapiens) (UniProt P10275); test: qHTS assay to identify small molecule agonists of the androgen receptor (AR) signaling pathway in the presence of an antagonist (AID 1259381; calls by dose curve; also: nearly all actives have a fitted effect of over 15% in size)
Sequence of Androgen receptor (Homo sapiens) (P10275 whole entry, looked up): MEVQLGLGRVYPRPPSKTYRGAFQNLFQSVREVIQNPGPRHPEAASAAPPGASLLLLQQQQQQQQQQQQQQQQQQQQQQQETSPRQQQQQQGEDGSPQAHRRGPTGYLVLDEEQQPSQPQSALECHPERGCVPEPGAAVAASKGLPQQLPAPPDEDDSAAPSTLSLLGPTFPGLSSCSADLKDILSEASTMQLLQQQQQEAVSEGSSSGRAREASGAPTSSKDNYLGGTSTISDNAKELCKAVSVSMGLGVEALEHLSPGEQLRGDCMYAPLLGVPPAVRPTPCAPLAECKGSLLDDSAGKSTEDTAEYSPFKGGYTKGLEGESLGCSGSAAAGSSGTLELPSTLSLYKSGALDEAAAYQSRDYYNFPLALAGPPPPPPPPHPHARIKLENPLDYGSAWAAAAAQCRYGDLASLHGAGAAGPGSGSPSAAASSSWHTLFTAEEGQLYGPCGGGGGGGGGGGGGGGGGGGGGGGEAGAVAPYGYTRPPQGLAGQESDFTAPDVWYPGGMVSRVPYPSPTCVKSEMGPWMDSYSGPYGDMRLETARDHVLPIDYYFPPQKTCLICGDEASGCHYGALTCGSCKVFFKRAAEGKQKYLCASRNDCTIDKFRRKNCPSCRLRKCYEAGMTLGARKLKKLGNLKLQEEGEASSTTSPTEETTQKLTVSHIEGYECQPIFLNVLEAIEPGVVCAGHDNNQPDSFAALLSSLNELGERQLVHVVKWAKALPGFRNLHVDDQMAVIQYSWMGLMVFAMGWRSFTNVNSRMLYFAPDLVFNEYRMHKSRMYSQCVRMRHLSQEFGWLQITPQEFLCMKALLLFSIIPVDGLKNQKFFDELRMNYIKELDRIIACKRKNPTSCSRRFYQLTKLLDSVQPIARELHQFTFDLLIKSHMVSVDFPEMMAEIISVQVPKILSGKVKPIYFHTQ
Outline: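 MDA-kb2 cells, 3,000/well, rested 5hr at 37C/0% CO2 → nilutamide 3.0uM final or buffer → compounds, 15 conc. → 16hr at 37C → ONE-Glo, 30min RT → luminescence.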
% is scaled to controls: 0 for no effect and ±100 for the full control effect.

CC(C)c1cccc(C(C)C)c1N1C(=O)c2ccc(O)cc2C1=O
active: Potency [5] 13.7 µM
inactive: Potency [1] | Potency [2] | Potency [3] | Potency [4] | outcome [6] | Potency [7] | Potency [8] | outcome [9]

CC(=O)OC(OC(C)=O)c1ccc([N+](=O)[O-])o1
inactive: Potency [1] | outcome [6]
active: Potency [10] 22.1 µM | Potency [3] 24.8 µM | Potency [5] 8.78 µM | Potency [11] 62.2 µM | Potency [8] 49.4 µM

CN1[C@@H]2CC[C@@H]1CC(OC(=O)C(CO)c1ccccc1)C2 (stereo partly specified)
inactive: Potency [1] | Potency [2] | Potency [10] | Potency [3] | Potency [5] | Potency [12] | Potency [11] | Potency [13] | Potency [8] | outcome [9]

COC(=O)NCCC[Si](OC)(OC)OC
inactive: Potency [1] | Potency [2] | Potency [10] | Potency [4] | Potency [5] | Potency [14] | Potency [15] | Potency [12] | Potency [11] | Potency [13] | outcome [6] | Potency [7] | Potency [8] | outcome [9]

CCCCCCC(C)Nc1ccc(Nc2ccccc2)cc1 (stereo unspecified)
active: Potency [5] 27.3 µM | Potency [15] 48.6 µM
inactive: Potency [1] | Potency [2] | Potency [4] | Potency [14] | Potency [12]

CCN(CC)c1ccc(N)cc1
inactive: Potency [1] | Potency [2] | Potency [4] | outcome [6]
active: Potency [10] 35.3 µM | Potency [5] 4.99 µM | Potency [12] 19.9 µM | Potency [13] 49.9 µM | Potency [8] 28.1 µM

c1cc2c3c(c1)ccc1cccc(c13)C2
inactive: Potency [1] | Potency [2] | Potency [3] | Potency [4] | Potency [14] | Potency [13] | outcome [6] | Potency [8] | outcome [9]

Cc1c(-c2ccc(O)cc2)n(Cc2ccc(OCCN3CCCCCC3)cc2)c2ccc(O)cc12
active: Potency [10] 13.3 µM | Potency [3] 26.6 µM | Potency [5] 11.9 µM | Potency [12] 29.8 µM | Potency [11] 29.8 µM | Potency [13] 26.6 µM
inactive: Potency [1] | Potency [4] | Potency [8]

Oc1ccc(-c2ccc(O)cc2)cc1
active: Potency [5] 6.15 µM | Potency [14] 2.75 µM
inactive: Potency [2] | Potency [4] | Potency [12] | Potency [13] | outcome [6] | Potency [7] | Potency [8]

C=CCCCCCCC=C
inactive: Potency [1] | Potency [2] | Potency [4] | Potency [12] | Potency [11] | Potency [13] | Potency [8] | outcome [9]
active: Potency [5] 30.7 µM

C=CC(=O)OCCOCC(CC)(COCCOC(=O)C=C)COCCOC(=O)C=C
active: Potency [10] 5.67 µM | Potency [3] 7.14 µM | Potency [4] 16 µM | Potency [5] 5.67 µM | Potency [12] 40.2 µM | Potency [11] 89.9 µM | Potency [8] 35.8 µM
inactive: Potency [1] | outcome [6] | Potency [7]

CCCCCCOc1cc(C)c(O)c(C)c1C
inactive: Potency [1] | Potency [4] | Potency [16] | outcome [6]
active: Potency [3] 61.9 µM | Potency [5] 61.9 µM | Potency [11] 55.1 µM | Potency [13] 61.9 µM | Potency [7] 55.1 µM

Cc1cccc(C)c1NC(=O)CN1CCN(CCCC(c2ccc(F)cc2)c2ccc(F)cc2)CC1
inactive: Potency [1] | Potency [4] | Potency [14] | outcome [6]
active: Potency [11] 26.6 µM | Potency [13] 26.6 µM

Cc1cc(Nc2ccc(O)cc2)ccc1N
inactive: Potency [4] | Potency [14] | Potency [15] | Potency [13] | outcome [9]
active: Potency [10] 30.5 µM | Potency [3] 24.2 µM | Potency [12] 24.2 µM | Potency [11] 27.2 µM | Potency [8] 30.5 µM

Cc1occc1SSc1ccoc1C
inactive: Potency [1] | Potency [3] | Potency [4] | Potency [14] | Potency [15] | Potency [12] | Potency [13] | outcome [6] | Potency [7] | Potency [8] | outcome [9]

S=C(SSSSSSC(=S)N1CCCCC1)N1CCCCC1
active: Potency [10] 5.35 µM | Potency [3] 7.56 µM | Potency [15] 13.4 µM
inactive: activity change, negative = inhibition [1] -8.72% [at 19 µM] | activity change [4] -10.5% [at 18.9 µM, hits give high values] | activity change, negative = cytotoxicity [12] -6.95% [at 19 µM] | activation [16] 7.24% [at 19 µM] | activation [9] 0.512% [at 19 µM]

CC(C)(C)CC(C)(C)c1ccccc1O
inactive: Potency [1] | Potency [4] | Potency [12] | outcome [6] | Potency [7]
active: Potency [10] 54.8 µM | Potency [3] 48.8 µM | Potency [5] 27.4 µM | Potency [11] 43.5 µM | Potency [13] 61.4 µM | Potency [8] 61.4 µM

Cc1nc(Nc2ncc(C(=O)Nc3c(C)cccc3Cl)s2)cc(N2CCN(CCO)CC2)n1
active: Potency [10] 0.075 µM | Potency [15] 23.7 µM | Potency [7] 26.6 µM
inactive: Potency [1] | Potency [4] | Potency [5] | Potency [14] | Potency [13] | Potency [16] | outcome [6] | outcome [9]

CC1CCCNC1 (stereo unspecified)
active: Potency [3] 42.4 µM | Potency [5] 26.7 µM
inactive: Potency [1] | Potency [4] | Potency [14] | Potency [12] | Potency [11] | Potency [13] | Potency [16] | outcome [6] | Potency [7] | Potency [8]

C=CC(=C)CCC=C(C)C
inactive: Potency [1] | Potency [2] | Potency [3] | Potency [4] | Potency [5] | Potency [14] | Potency [15] | Potency [12] | Potency [11] | Potency [13] | Potency [8]

CCCCCCC(C)OC(=O)COc1nc(F)c(Cl)c(N)c1Cl (stereo unspecified)
active: Potency [11] 68.6 µM
inactive: Potency [1] | Potency [10] | Potency [3] | Potency [4] | Potency [5] | Potency [12] | Potency [13] | outcome [6] | Potency [7] | Potency [8] | outcome [9]

CC1CCCCN1CCCOC(=O)c1ccc(OC2CCCCC2)cc1 (stereo unspecified)
inactive: Potency [1] | Potency [3] | Potency [4] | Potency [14] | Potency [17] | Potency [13] | Potency [16] | outcome [6] | Potency [7] | outcome [9]

CC1=C(/C=C/C(C)=C/C=C/C(C)=C\C=O)C(C)(C)CCC1
active: Potency [5] 25.8 µM | Potency [15] 32.5 µM | Potency [11] 41 µM
inactive: Potency [1] | Potency [2] | Potency [4] | Potency [14] | outcome [6] | Potency [7] | outcome [9]

O=C(O)CC(=O)O
inactive: Potency [1] | Potency [10] | Potency [3] | Potency [4] | Potency [14] | Potency [15] | Potency [11] | Potency [13] | outcome [6] | Potency [7] | Potency [8]

SCCCCCCCCS
inactive: Potency [2] | Potency [10] | Potency [3] | Potency [4] | Potency [5] | Potency [12] | Potency [11] | Potency [13] | outcome [6] | Potency [7] | Potency [8] | outcome [9]
